Source: PubChem BioAssay AID652054 (National Center for Advancing Translational Sciences (NCATS), 2013)
The whole screen tested about 360,000 compounds, of which about 9,100 (2.5%) were called active. Roughly 4% stayed inconclusive and do not appear here. Cut-off read from the data, not from the text of the source: active = max response below about -50%; inconclusive = no clear call, values can overlap the other calls; inactive = above that. The list comes from a sample in which actives are over-represented; it also holds similar structures and randomly drawn compounds.

These compounds were tested against D(3) dopamine receptor (Homo sapiens) (UniProt P35462) (assay: qHTS of D3 Dopamine Receptor Antagonist: qHTS). Settings: D3R cells, DiscoveRx beta-arrestin luminescence, antagonist mode; stronger effect = lower value.
Excerpt: D3 DARs represent a very important target for the treatment of several neuropsychiatric disorders. Indeed, one of the most promising therapeutic applications for the D3 DAR is in the area of addiction and related disorders. […] These findings have been observed with a number of addictive substances including cocaine, amphetamine, nicotine, and alcohol. […] Antagonism of the D3 DAR may also be therapeutic in the treatment of schizophrenia or psychosis. […] Since the D3 DAR is expressed in areas of the CNS associated with the control of mood and emotion, it has been hypothesized that selective antagonism of the D3 DAR may be effective in treating psychosis without inducing the motor side effects typically seen with D2 DAR antagonists.
This part of the project aims to discover novel antagonist.
NIH Chemical Genomics Center [NCGC]
NIH Molecular Libraries Probe Centers Network [MLPCN]
Assay Submitter (PI): David Sibley, NINDS
Freshly passaged cells are plated in 1536 well white, solid bottom plates at a density of 1500 cells/well in 3microl of complete media. After an overnight incubation at 37 degrees C in 5% CO2, cells are loaded with 23nl of test compound from the compound library (as well as dopamine controls) using a 1536 pintool and incubated at 37 degrees C for 90 minutes. Two microliters of DiscoveRx reagent is then added to all cells, and they are incubated for an additional 30 - 60 minutes at room temperature. Following incubation, luminescence is measured on a ViewLux CCD-based luminometer reader using a 20 sec exposure time.
% is set by controls: 0 for no effect and ±100 for the full control effect.

Chain of D(3) dopamine receptor (Homo sapiens) (P35462 whole entry, looked up): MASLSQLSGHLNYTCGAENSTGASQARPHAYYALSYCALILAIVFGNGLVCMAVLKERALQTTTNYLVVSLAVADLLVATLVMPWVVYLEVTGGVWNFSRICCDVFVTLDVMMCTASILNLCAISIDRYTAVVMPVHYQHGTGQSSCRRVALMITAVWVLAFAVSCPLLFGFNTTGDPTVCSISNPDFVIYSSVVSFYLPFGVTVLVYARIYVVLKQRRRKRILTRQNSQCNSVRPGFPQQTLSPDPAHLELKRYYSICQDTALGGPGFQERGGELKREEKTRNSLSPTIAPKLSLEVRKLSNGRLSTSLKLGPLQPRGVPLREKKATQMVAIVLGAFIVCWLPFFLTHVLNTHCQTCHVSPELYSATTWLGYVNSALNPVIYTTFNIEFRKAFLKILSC

Max response, negative = inhibition, inactive:
COc1cccc(/C=C2\SC(=S)N(CCCC(=O)N3CCOCC3)C2=O)c1 -20.9%
O=C(NC1CCCCC1)C(c1cc2ccccc2o1)n1c(=O)c(-c2ccco2)nc2ccccc21 (stereo not drawn) -5.65%
OCCN1CCN(C(=S)c2ccc(-c3ccccc3)cc2)CC1 -6.47%
COC(=O)C[C@@H]1C=C[C@@H](NS(=O)(=O)c2cccc(OC)c2)[C@@H](CO)O1 3.79%
Cc1ccc(C(=O)Nc2c(-c3ccccc3)[nH][nH]c2=O)cc1 -20.8%
Cc1ccc(-c2cc(C(=O)NC3CCN(Cc4ccccc4)CC3)c3ccccc3n2)cc1 -13.4%
CCOc1ccc(CC(=O)NC2CCN(Cc3ccccc3)CC2)cc1 -12.8%
O=C(N[C@H]1CC[C@H](CC(=O)N2CCCCC2)O[C@@H]1CO)c1cccc(F)c1 1.98%
O=C(C[C@H]1CC[C@@H](NC(=O)c2ccncc2)[C@@H](CO)O1)NCC1CC1 12.2%
Cc1ccnc(SC2CC(=O)N(c3ccccc3)C2=O)n1 (stereo not drawn) -15.3%
Nc1cccc(-c2cncc(N3CCN(Cc4ccccn4)CC3)n2)c1 -4.86%
COc1ccc(C(=O)C(OP(=O)(OC)OC)c2ccccc2OC)cc1 (stereo not drawn) 2.58%
COC(=O)[C@@]1(Cc2ccc(OC)cc2)[C@H]2c3cc(C(=O)N4CCCC4)n(Cc4ccc(OC(F)(F)F)cc4)c3C[C@H]2CN1C(=O)c1ccccc1 20.3%
Cc1cccc(C(=O)OCC(=O)NC(C)C2CC3CCC2C3)c1O (stereo not drawn) -13.8%
CO[C@@H]1CN(C)C(=O)c2cc(NC(=O)C3CC3)ccc2OC[C@H](C)N(C(=O)CN2CCOCC2)C[C@@H]1C -4.53%
Cn1c(CNC(=O)c2ccco2)nnc1SCC(=O)N1CCN(c2ccccc2)CC1 9.96%
CCOC(=O)C1CCN(S(=O)(=O)c2cc(F)ccc2OC)CC1 2.14%
CCOC(=O)C1(C)CCCN(C(=O)c2ccc(N(C)C)cc2)C1 (stereo not drawn) 3.97%
CCCCC[C@H](C)N1C[C@@H](COCc2ccccc2)Oc2cc(N3CC[C@@H](N(C)C)C3)ccc2S1(=O)=O 18.9%
CN(Cc1cn(Cc2ccc(C(F)(F)F)cc2)nn1)C1CN(Cc2cn(Cc3ccc(C(F)(F)F)cc3)nn2)S(=O)(=O)C1 (stereo not drawn) 0%
CCC(c1nnnn1-c1ccc2c(c1)OCCO2)N1CCN(c2ccc(C(F)(F)F)cn2)CC1 (stereo not drawn) 4.77%
O=S1(=O)CC(N2CCN(Cc3ccccc3F)CC2)CN1Cc1cn(Cc2cccc(C(F)(F)F)c2)nn1 (stereo not drawn) 1.97%
CC(C)N1C(=O)c2ccccc2NC(=O)C1C(=O)NCc1cccs1 (stereo not drawn) -19.3%
CCCc1c(-c2ccccc2F)ncn1Cc1ccccc1OC 2.92%
COC(=O)COc1ccc(S(=O)(=O)N2CCOCC2)cc1 20.2%
CCc1nc2c(OCC(=O)C(C)(C)C)cccn2c1N(C)C(=O)c1ccccc1F -24.2%
CCOCCC(=O)Nc1ccc2c(c1)c(=O)n(C)n2-c1ccc2ccccc2c1 -26.6%
O=C(CSc1ncn[nH]1)Nc1ccc(Br)cc1Br -17.2%
Cc1cccc(S(=O)(=O)N(C)C[C@H]2OCc3cnnn3CCCC(=O)N([C@@H](C)CO)C[C@H]2C)c1 19.6%
O=C(CC[C@H]1O[C@@H](n2ccc(=O)[nH]c2=O)[C@H](O)[C@@H]1O)N[C@H](Cc1ccccc1)C(=O)NCc1ccco1 23.3%
Cc1ccc(S(=O)(=O)N2CC[C@H]3[C@@H](C2)C(=O)C[C@@H](c2ccccc2)N3S(=O)(=O)c2ccc(C)cc2)cc1 -19.4%
O=C(OCc1cn([C@@H]2C[C@H](c3ccc(Cl)cc3)N(Cc3cccs3)C[C@H]2O)nn1)c1ccccc1 -15%
O=C(Nc1cccc2cccnc12)c1ccc2sc([C@H]3C[C@H](O)[C@@H](CO)O3)nc2c1 119%
CC1(C(=O)Nc2ccc3c(c2)OCCO3)CSCC(=O)N1CCOc1ccccc1 (stereo not drawn) -1.68%
CCN(CC)C(=O)CC(c1ccc2c(c1)OCO2)c1c(OC)cc(OC)c2c(-c3ccccc3)cc(=O)oc12 (stereo not drawn) 0.75%
CCOC(=O)c1c(S(=O)(=O)Nc2cccc(Cl)c2)c(C)n(C)c1C -8.27%
Cc1cc(C)c(OCCN2CC(C)OC(C)C2)c(Br)c1 (stereo not drawn) -21.2%
CCN(CC)C(=O)C(C)N1c2cccc3cccc(c23)S1(=O)=O (stereo not drawn) -22.2%
COc1ccc(NC(=O)CN(C)C(=O)c2cc(C3CC3)nn2-c2ccccc2)cc1 -0.552%
CCCCOCCCNC(=O)c1ccccc1OCC -16.2%
CCCCC[C@H](C)N1C[C@@H](COCc2ccccc2)Oc2cc(N3CCC[C@@H]3CO)ccc2S1(=O)=O 8.76%
CCN(CC)c1ncnc2c1ncn2[C@H]1CN(Cc2cccs2)C[C@@H](CO)O1 -18.3%
COc1ccc(/C=N/NC(=O)Nc2ccc3nsnc3c2)c(OC)c1 -16.9%
COc1ccccc1OCCCCCCN1CCN(C)CC1 0.923%
CCc1nc2ccc(C(=O)N3CCC(O)(Cc4ccccc4)CC3)cn2c1N(C)C(=O)Cc1ccccc1 -22.4%
Cn1nnnc1SCC(=O)N1CCN(C(c2ccccc2)c2ccccc2)CC1 2.83%
Cc1cccc(C)c1NC(=O)CCCSc1nnc(-c2ccco2)n1-c1ccccc1 -8.78%
CCOc1ccc(C(=O)NC2CCN(S(=O)(=O)CC)CC2)cc1 8.12%
CCN(CC)CCC(c1cc(OC)c(OC)c(OC)c1)c1c(OC)cc(OC)c2c(-c3ccccc3)cc(=O)oc12 (stereo not drawn) 15.7%
O[C@H]1CN(Cc2cccs2)[C@@H](c2ccc(Cl)cc2)C[C@@H]1n1cc(C2CC2)nn1 8.97%
COC(=O)[C@@]12C[C@@H](CC(=O)N3CCCCC3)C(=O)N(Cc3ccc4c(c3)OCO4)C1=CCC(C)(C)C2 -15.1%
CCN1C(=O)[C@H]2[C@@H](c3ccccc3)N[C@]3(CCCN(Cc4ccc(C)cc4)C3=O)[C@H]2C1=O -7.93%
C[C@@H]1CN([C@@H](C)CO)C(=O)CCCn2cc(nn2)CO[C@H]1CN(C)S(=O)(=O)c1ccc(-n2cccn2)cc1 -5.35%
Cc1nc(C(F)(F)F)ccc1C(=O)N1CCC1(C)C(=O)NS(=O)(=O)c1ccccc1Cl (stereo not drawn) -15.5%
Cc1cc(=O)oc2cc(NC(=O)C(C)Oc3ccccc3)ccc12 (stereo not drawn) 18.8%
COC(=O)c1ccc2nc(C3CCCCC3)c(Cc3cccc(F)c3)n2c1 10.5%
CCCCCn1nnnc1-c1nc2cc3ccccc3cc2[nH]c1=O -8.12%
CC1CCCCC1NC(=O)/C(C#N)=C/C=C/c1ccccc1[N+](=O)[O-] (stereo not drawn) -12.8%
COc1cc(OC)c(C(=O)NCc2ccc3c(c2)OCO3)cc1OC -7.32%
O=C(Nc1ccc(Sc2ccc(Br)cc2)cc1)c1ccco1 17.2%
CC1(Cc2cccc(C#N)c2)C(=O)Nc2ccc(-c3cccc(C(F)(F)F)c3)cc21 (stereo not drawn) 19.7%
Cc1nc(C(F)(F)F)ccc1C(=O)N1CCC1(C)C(=O)NS(=O)(=O)c1ccccc1 (stereo not drawn) 25.3%
O=S1(=O)C[C@@H](N2CCN(CCO)CC2)[C@H](COCc2ccccc2)N1 1.72%
O=C(C=CC(=O)Nc1ccc(F)cc1F)Nc1ccc(F)cc1F 4.55%
OC(c1ccccc1)(c1ccccc1)C1CCN(CCCOc2ccccc2)CC1 -8.6%
CNc1ccc([N+](=O)[O-])cc1C(=O)O -6.53%
O=C(NCCCN1CCCCCC1)C1CC(=O)N(C2CCCC2)C1 (stereo not drawn) 10.5%
CCOC(=O)[C@]12CCCC=C1N(CCC1=CCCCC1)C(=O)[C@H](CC(=O)NCCCCc1ccccc1)C2 -12.8%
CC1(C(=O)NCc2ccc(F)c(F)c2)Cc2c(-c3ccc4c(c3)OCO4)ccnc2O1 (stereo not drawn) 19.2%
O=C(COc1cc2oc(=O)c3c(c2cc1Cl)CCC3)NCCCN1CCOCC1 -19%
O=C(COC(=O)c1ccccc1)c1ccc2c(c1)OCCO2 -5.24%

Max response, negative = inhibition, active:
CC(=O)Nc1ccc(OCC(O)CN2CCN(c3ccccc3Cl)CC2)cc1 (stereo not drawn) -66.4%
COc1ccc(NC(=O)NC2CC3CCCC(C2)N3Cc2ccccc2)cc1 (stereo not drawn) -65.9%
C#CCOCCOCCOCCNc1nc(N2CCN(C(=O)CCCCCCCCCCNC(=O)[C@H]([C@@H](C)CC)n3cc(CCCCN=C(N)N)nn3)CC2)nc(N2CCN(C(=O)CCCCCCCCCCNC(=O)[C@H](CO)n3cc(CCCSC)nn3)CC2)n1 -60.9%
COc1ccc(OC)c(NC(=O)CCN2CCC(C)CC2)c1 -50.8%
COc1ccc(S(=O)(=O)N2CCOCC2)c(C)c1C -69.1%
N=C(N)SCc1cccc2ccccc12 -51.3%
COc1cc(OC)c2ccc(=O)oc2c1C(CCN1CCN(c2ccccc2)CC1)c1ccc2c(c1)OCO2 (stereo not drawn) -81.3%
COc1ccc(-c2ccc(C(=O)NCCN3CCOCC3)c3occc23)c(C)c1 -78.2%
CN(Cc1ccccc1)Cc1ccccc1F -76.7%
CN1/C(=C\C=C2\N=C(c3ccc(F)cc3)OC2=O)C(C)(C)c2ccccc21 -63.7%
C=C1C(=O)OC2C1CCC(C)=CCCC1(C)OC21 (stereo not drawn) -90%
c1ccc2cc(OCCN3CCCC3)ccc2c1 -61.2%
CC(=O)Nc1sc2c(c1C(c1cccc(F)c1)N1CCN(CCO)CC1)CCCC2 (stereo not drawn) -60.6%
O=C1NN(c2ccccc2)C(=O)/C1=C/c1ccc(-c2cccc(C(=O)O)c2)o1 -54.9%
Cc1ccc(S(=O)(=O)NC(=O)N2CCCN(Cc3ccc(F)cc3)CC2)cc1 -51.3%
COc1ccc(-c2cc(=O)oc3cc(OCC(=O)N(C)C4CCS(=O)(=O)C4)ccc23)cc1 (stereo not drawn) -51.8%
Cc1c(C(=O)OC(C)C)sc(NC(=O)c2cccnc2)c1C#N -61.4%
